From PubChem BioAssay
Most compounds without a hit are left out; they make up all but 2.4% or so of the library.
D2 PAM-1 – positive allosteric modulators of human D2 dopamine receptor | P14416 | HEK293 T-REx D2, calcium flux, EC20 dopamine potentiation | potentiation, % at 10 µM | actives 0.34% (n = 340,000) | AID 485347;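 active means potentiation over 3 SD above the plate norm, cut at about 30% in these data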
Target sequence (P14416 whole entry, looked up): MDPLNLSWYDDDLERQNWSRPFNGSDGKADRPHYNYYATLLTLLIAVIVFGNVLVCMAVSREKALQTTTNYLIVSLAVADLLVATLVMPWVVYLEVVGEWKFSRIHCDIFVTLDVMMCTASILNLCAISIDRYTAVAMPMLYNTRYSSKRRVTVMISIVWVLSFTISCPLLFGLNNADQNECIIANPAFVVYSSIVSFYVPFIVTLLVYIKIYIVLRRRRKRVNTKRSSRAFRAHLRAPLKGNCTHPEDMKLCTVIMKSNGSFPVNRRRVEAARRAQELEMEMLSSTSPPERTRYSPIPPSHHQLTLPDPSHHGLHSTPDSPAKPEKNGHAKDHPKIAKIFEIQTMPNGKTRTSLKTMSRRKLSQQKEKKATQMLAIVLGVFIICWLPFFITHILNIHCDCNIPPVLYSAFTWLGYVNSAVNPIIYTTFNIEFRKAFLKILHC
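Tetracycline-induced HEK293 T-REx cells force-coupled to calcium signalling expressed D2; compounds were pin-added after a 10 s baseline, read kinetically 180 s, then an EC20 dopamine challenge followed with a further 180 s calcium read.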
D2 ag-1 – activates the human D2 dopamine receptor. activation, % (test concentration not listed). actives 0.084% (n = 360,000). DiscoveRx PathHunter D2 beta-arrestin, luminescence, 90 min; 100% = 57 uM dopamine signal. P14416. AID 624465; in the data active means activation above about 40%; inconclusive means between about 15% and that limit
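Agonist mode: compounds alone added to overnight-plated D2 PathHunter cells for 90 min at 37 C, with 57 uM final dopamine (EC100) defining full response. Beta-arrestin recruitment detected by chemiluminescent reagent, read after 1 h at ambient temperature.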
D2 antag – antagonists of human D2 dopamine receptor; HEK293 TREx D2 cells, calcium flux, dopamine EC80; AID 485344; actives 2% (n = 340,000); P14416; inhibition, % at 10 µM; in the data active means inhibition above about 30%; inactive means below that, where a call was filed
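Overnight-induced (tetracycline, 30 C) HEK293 T-REx cells carrying force-coupled D2 receive a no-wash calcium dye, then compound, then EC80 dopamine at 180 s; signals are read kinetically throughout.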
D2 PAM-2 – potentiates the human D2 dopamine receptor allosterically; DiscoveRx D2 beta-arrestin cells, luminescence, 90 min; 100% = 57 uM dopamine signal; actives 0.23% (n = 360,000); potentiation, % (test concentration not listed); P14416; in the data active means potentiation above about 50%; inconclusive means mostly about 30% to 49%
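D2 cells co-treated with compound plus 50 nM dopamine (EC20) for 90 min at 37 deg C to detect potentiation. Beta-arrestin recruitment was read as enzyme-fragment luminescence after 1 h at ambient temperature. Full response was set by 57 uM dopamine.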
D2 ag-2 – D2 dopamine receptor (human) agonism | P14416 | HEK293 T-REx D2 cells, calcium flux agonist mode | activation, % at 2 µM | actives 0.53% (n = 340,000);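 active means activation over 3 SD above normal in the single-dose calcium agonist read, cut at about 30% in these data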
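HEK293 Trex D2 cells, tetracycline-induced, o/n 30 C 5% CO2; no-wash Ca dye, RT 30–90 min; 10-cycle baseline, 23 nl cpd added, kinetic Ca read 180 s; agonist hits = positive Ca response.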
D3 arrestin ag – activates human D3 dopamine receptor beta-arrestin recruitment | Potency, µM (series often up to 76.9 µM), hits mostly activators | DiscoveRx D3 beta-arrestin cells, luminescence, 90 min | actives 4% (n = 2,300) | shares compounds with D2 ag-2; further: nearly all actives have a fitted effect of over 70% in size
D2 ag-3 – activates human D2 dopamine receptor in D3 counterscreen; shares compounds with D2 ag-2; DiscoveRx PathHunter D2 beta-arrestin, luminescence, 90 min; response scale: percent relative to full dopamine signal; Potency, µM (series often up to 76.9 µM), most hits filed as activators; actives 5.9% (n = 2,300); AID 720507; further: nearly all actives have a fitted effect of over 70% in size
Large screens that a line does not name were inactive (follow-up assays come after a bar, where shown). Unless noted, the call rests on the fitted dose curve; in most records, active means well fitted activation curve with a large enough effect; inconclusive means small, poorly fitted or top-dose-only effect; inactive means flat fitted curve, though single readings scatter.

O=C(C1CCN(c2nnc(N3CCCC3=O)s2)CC1)N1CCN(Cc2ccc3c(c2)OCO3)CC1	D2 ag-2 57 | D3 arrestin ag inactive | D2 ag-3 inactive
Cc1ccc(OCC(O)CN2CCN(CCO)CC2)c(C)c1 (configuration not stated)	none
O=C(CN1CCN(c2ccccc2F)CC1)c1c[nH]c2ccccc12	none
Cc1ccc(CNC(=O)c2ccc3c(O)c(S(=O)(=O)c4ccc(Cl)cc4)c(=O)[nH]c3c2)cc1	none (no result: D2 PAM-1, D2 ag-1, D2 antag, D2 PAM-2)
CCc1nnc(NC(=O)c2ccc3c(=O)n4c(nc3c2)CCCCC4)s1	none | D3 arrestin ag inactive | D2 ag-3 inactive
CCc1nn(Cc2cc(C)ccc2C)c(=O)c2cc3cc(C)ccc3n12	none (no result: D2 ag-1, D2 antag, D2 PAM-2)
Cc1ccc2nc(CN3CCN(C(=O)Nc4cccc(C)c4C)CC3)oc2c1	none (no result: D2 ag-1, D2 antag, D2 PAM-2, D2 ag-2)
Cc1cccc(OCC(=O)Nc2ccccc2OCc2cc(=O)n3cc(C)ccc3n2)c1	none (no result: D2 ag-1, D2 antag, D2 PAM-2)
Cc1nc(N2CCOCC2)[nH]c(=O)c1CCC(C)C	none
Cc1nc2c([nH]1)C1(CCN(Cc3ccccc3)CC1)C(C#N)=C(N)O2	D2 ag-1 inconclusive, D2 antag 60, D2 ag-2 71 | D3 arrestin ag inactive | D2 ag-3 inactive
O=C(c1sccc1Cl)N1CCN(Cc2ccc3c(c2)OCO3)CC1	D2 antag 67, D2 ag-2 50 | D3 arrestin ag inactive | D2 ag-3 inactive
c1ccc(N2CCN(c3cnccn3)CC2)nc1	none
O=C(NCCSCc1ccccc1Cl)C1CCN(S(=O)(=O)Cc2ccccc2)CC1	none (no result: D2 ag-1, D2 antag, D2 PAM-2)
COc1ccc(-n2c(Cc3cccn3C)nnc2SCC(=O)N2CCCC2)cc1	D2 ag-2 59 | D3 arrestin ag inactive | D2 ag-3 inactive
COc1ccccc1NC(=O)CN1CCN(CC(=O)Nc2ccc(F)cc2)CC1	none
CCOc1ccc(NC(=O)CSc2nc3nc(C)c(Cc4ccccc4)c(C)n3n2)cc1	none (no result: D2 ag-1, D2 antag, D2 PAM-2)
COc1ccc(C(=N/O)/C(=N/O)c2ccc(OC)cc2)cc1	D2 antag 40 | D3 arrestin ag inactive | D2 ag-3 inactive
Cc1nc(NCCc2ccccc2)c2nnn(Cc3ccccc3Cl)c2n1	none | D3 arrestin ag inactive | D2 ag-3 inactive
O=C(Nc1ccccc1C(F)(F)F)c1cc2ccccc2o1	D2 antag 47 | D3 arrestin ag inactive | D2 ag-3 inactive
O=[N+]([O-])c1ccc(O)c(-c2cc(C(F)(F)F)nc(-c3ccccc3)n2)c1	none | D3 arrestin ag inconclusive | D2 ag-3 inactive
CCOc1ccc(NC(=O)CCN2CCN(c3ccccc3)CC2)cc1	D2 ag-1 inconclusive, D2 antag 83, D2 ag-2 98 | D3 arrestin ag inconclusive | D2 ag-3 inconclusive
COc1ccc(NC(=O)c2ccc3oc(=O)c(S(=O)(=O)c4ccc(C)cc4)cc3c2)cc1OC	none (no result: D2 ag-1, D2 antag, D2 PAM-2)
CC1=C(C(N)=O)C(c2cccc(Br)c2)n2nc(SCc3ccccc3Cl)nc2N1 (configuration not stated)	none (no result: D2 ag-1, D2 antag, D2 PAM-2)
COc1ccc(C2C(=O)N(C3CCC(C)CC3)CC(=O)N2CCc2ccccc2)cc1OC (configuration not stated)	none (no result: D2 ag-1, D2 antag, D2 PAM-2)
O=C(c1ccco1)N1CCN(Cc2cn[nH]c2-c2cccc3ccccc23)CC1	none
CC(=O)c1cccc(S(=O)(=O)N2CCN(CCOc3ccccc3)CC2)c1	D2 ag-2 49 | D3 arrestin ag inconclusive | D2 ag-3 inactive
Cc1ccc(CN2CCN(c3ccccn3)CC2)s1	D2 ag-1 65, D2 antag 94, D2 PAM-2 68 | D3 arrestin ag inconclusive | D2 ag-3 0.16µM
CC(O)CNC(=O)C(=O)Nc1c2c(nn1-c1ccc(Cl)cc1)CSC2 (configuration not stated)	none (no result: D2 ag-1, D2 antag, D2 PAM-2)
COc1ccccc1C(=O)NC(CCSC)C(=O)NCCCn1nc(C)cc1C (configuration not stated)	none
Cc1oc(-c2ccc(-c3ccccc3)cc2)nc1CN(CCO)C(C)C	none
O=C(C1CCCCC1)N(Cc1ccccc1)c1ccccn1	none
Cn1c2ccccc2c(=O)c2c(=O)n(C3CCCCCC3)c(C3CCCCC3)nc21	D2 ag-2 40 | D3 arrestin ag inactive | D2 ag-3 inactive
O=S(=O)(Nc1cccc(-c2ccc(N3CCCCC3)nn2)c1)c1cccc(F)c1	none (no result: D2 ag-1, D2 antag, D2 PAM-2)
O=C(COC(=O)c1cccnc1Cl)c1ccc(Cl)s1	none (no result: D2 PAM-1, D2 antag, D2 ag-2)
Cc1ccc2[nH]cc(C(c3ccccc3)c3ccc(C)s3)c2c1 (configuration not stated)	none (no result: D2 ag-1, D2 antag, D2 PAM-2)
Cc1cccc(N2C(=O)C(Cl)=C(Nc3c(C)n(C)n(-c4ccccc4)c3=O)C2=O)c1C	none
CC(C)(C)CC(=O)Nc1nnc(SCC(=O)NC2CCCCC2)s1	none
CCOc1ccccc1NC(=O)CN1C(=O)CC(c2ccco2)Sc2ccccc21 (configuration not stated)	none (no result: D2 ag-1, D2 antag, D2 PAM-2)
Cc1ccc(-c2nnc(N(C)C(=O)c3cccnc3)s2)cn1	none
COc1cccc(NC(=O)C(=O)NCC(c2cccnc2)N2CCN(c3ccccc3)CC2)c1 (configuration not stated)	none (no result: D2 ag-1, D2 antag, D2 PAM-2)
COc1ccc(C)cc1NC(=O)CN1CCN(c2ccccn2)CC1	D2 ag-2 53 | D3 arrestin ag inactive | D2 ag-3 inactive
COc1cc(CNc2ncc(-c3ccc(Br)cc3)n2C)cc(OC)c1OC	none
Cc1oc2c(c1C(=O)c1ccccc1)C(=O)C(=O)c1ccccc1-2	D2 ag-1 inconclusive
Cc1ccc([N+](=O)[O-])c(OCCN2CCNCC2)c1	D2 antag 71, D2 ag-2 68 | D3 arrestin ag inconclusive | D2 ag-3 inactive
COc1ccc2c(c1)CCC1C2=NN(/C(C)=C\C(C)=O)C1c1ccc(F)cc1 (configuration not stated)	D2 ag-1 inconclusive
Nc1nc(CN2CCN(c3ccccc3F)CC2)nc(Nc2ccccc2)n1	D2 antag 47.3, D2 ag-2 60.3 | D3 arrestin ag inactive | D2 ag-3 inactive
CCN1C[C@@H]2[C@@H]3C(=O)N(C)C(=O)[C@@H]3[C@](CC)(C1=O)N2C(=O)c1ccc(F)cc1	none (no result: D2 PAM-1, D2 antag, D2 ag-2)
CCCc1nn2c(-c3ccccc3)nnc2o1	none (no result: D2 PAM-1, D2 antag, D2 ag-2)
Cc1onc(-c2c(Cl)cccc2Cl)c1/C(N)=N/OC(=O)C1CC1	none
CCCOc1cccc(C2c3c(oc4ccc(F)cc4c3=O)C(=O)N2c2nc(C)c(C(C)=O)s2)c1 (configuration not stated)	none (no result: D2 ag-1, D2 antag, D2 PAM-2, D2 ag-2)
CCOP(=O)(OCC)c1nc(-c2ccc(Br)cc2)oc1N1CCCCC1	none (no result: D2 PAM-1, D2 antag, D2 ag-2)
CCCCCOC(=O)Cn1c(=O)c2c(nc(N3CCOCC3)n2C)n(C)c1=O	none
